Inconclusive results are not listed. Unmarked numbers belong to inactive results. Active and inactive are the calls of the source. Calls follow the shape of the full dose curve; tested in HEK293 reporter line.
assay: qHTS for Inhibitors of the Functional Ribonucleoprotein Complex (vRNP) of Lassa (LASV) Arenavirus: Viability assay - alamar blue signal for LASV Primary Screen (AID 1347083); conditions: cell viability, alamar blue fluorescence (LASV minigenome counter-screen); series mostly up to 57.5 µM; activity change, negative = reduced viability: at the top concentration
% is scaled to controls: 0 for no effect and ±100 for the full control effect.
Also: nearly all actives have a fitted effect of over 80% in size.

Row | Compound | activity change, negative = reduced viability [%] | Potency
1 | Cc1cccc(C(=O)O)c1O | 16.6 | –
2 | CC(=O)OC[C@H]1O[C@@H](OC(C)=O)[C@H](OC(C)=O)[C@@H]1OC(C)=O | 3.55 | –
3 | CNCCCC12CCC(c3ccccc31)c1ccccc12 | – | inactive
4 | Cc1scc2c1N(C(=O)CN1CCN(C)CC1)c1ccccc1NC2=O | – | inactive
5 | CNCc1ccccc1 | 5.08 | –
6 | Cc1cc(O)c2c(O)c3c(O)cccc3cc2c1 | -0.227 | –
7 | O=c1c(-c2ccc(O)cc2)coc2cc(O)cc(O)c12 | – | inactive
8 | Cc1ccc(C(=O)c2ccc(CC(=O)O)n2C)cc1 | 4.81 | –
9 | CCN(CC)C(=O)c1ccc(O)c(OC)c1 | – | inactive
10 | Cc1ccc(S(=O)(=O)NC(=O)NC2CCCCCCC2)cc1 | 2.62 | –
11 | NS(=O)(=O)c1cc2c(cc1Cl)NC(C(Cl)Cl)NS2(=O)=O (stereo not drawn) | – | inactive
12 | C[N+]1(C)[C@@H]2CC(OC(=O)[C@H](CO)c3ccccc3)C[C@H]1[C@@H]1O[C@@H]12 (stereo partly drawn) | -1.64 | –
13 | CC(=O)OCC1=C(C(=O)O)N2C(=O)[C@@H](NC(=O)Cc3cccs3)[C@H]2SC1 | – | inactive
14 | CCN(CC)S(=O)(=O)c1ccc(C(=O)O)cc1 | 8.41 | –
15 | CCCCCCCCCCCCCCCC(=O)NCCO | – | inactive
16 | Cc1cc(NS(=O)(=O)c2ccc(N)cc2)no1 | 11 | –
17 | CCCCCCCCCCCCCCCCCC(=O)O | 3.39 | –
18 | CC(C)NCC(O)c1cc(O)cc(O)c1 (stereo not drawn) | – | inactive
19 | CC1(COc2ccc(CC3SC(=O)NC3=O)cc2)CCCCC1 (stereo not drawn) | -5.66 | –
20 | NS(=O)(=O)c1cc(C(=O)O)cc(N2CCCC2)c1Oc1ccccc1 | 5.67 | –

Row | Compound | activity change, negative = reduced viability [%] | Potency
21 | NS(=O)(=O)c1ccc(C(=O)O)cc1 | 10.7 | –
22 | O=C(c1ccco1)N1CCNCC1 | -3.65 | –
23 | CN(C)CCN1CCN(c2cccc(Cl)c2)C1=O | 1.31 | –
24 | O=C(NCC(O)CO)c1c(I)c(C(=O)NCC(O)CO)c(I)c(N(CCO)C(=O)CO)c1I (stereo not drawn) | -0.978 | –
25 | CC(O)CN(CCN(CC(C)O)CC(C)O)CC(C)O (stereo not drawn) | -3.96 | –
26 | CN1CC(=O)NC1=N | 3.75 | –
27 | C[C@H](CS)C(=O)N1CCC[C@H]1C(=O)O | – | inactive
28 | COC(=O)c1cccnc1 | – | inactive
29 | O=C(O)c1cc(=O)c2ccccc2o1 | 2.61 | –
30 | CC(C)NCC(O)c1ccc(NS(C)(=O)=O)cc1 (stereo not drawn) | – | inactive
31 | CCOC(=O)O[C@]1(C(=O)OCCl)CC[C@H]2[C@@H]3CCC4=CC(=O)C=C[C@]4(C)[C@H]3[C@@H](O)C[C@@]21C | 3.09 | –
32 | CC(=O)NCCCCCC(=O)O | 20.1 | –
33 | O=C(COCCOCCOCC(=O)Nc1c(I)cc(I)c(C(=O)O)c1I)Nc1c(I)cc(I)c(C(=O)O)c1I | 33.9 | –
34 | CN1[C@@H]2CCC[C@@H]1CC(NC(=O)c1nn(C)c3ccccc13)C2 (stereo partly drawn) | -23 | –
35 | C[C@]12C=CC(=O)C=C1CC[C@@H]1[C@@H]2C(=O)C[C@@]2(C)[C@H]1CC[C@]2(O)C(=O)CO | – | inactive
36 | CC(C)[C@H](N)C(=O)OCCOCn1cnc2c(=O)[nH]c(N)nc21 | – | inactive
37 | COc1ccc(C(=O)c2ccccc2)c(O)c1 | 5.2 | –
38 | COc1ccc(C(=O)NCc2ccc(OCCN(C)C)cc2)cc1OC | -10.5 | –
39 | CC[C@H]1OC(=O)[C@H](C)[C@@H](O[C@H]2C[C@@](C)(OC)[C@@H](O)[C@H](C)O2)[C@H](C)[C@@H](O[C@@H]2O[C@H](C)C[C@H](N(C)C)[C@@H]2O)[C@](C)(O)C[C@@H](C)CN(C)[C@H](C)[C@@H](O)[C@]1(C)O | -7.47 | –

assay: qHTS for Inhibitors of the Functional Ribonucleoprotein Complex (vRNP) of Lymphocytic Choriomeningitis Arenaviruses (LCMV): Viability assay - alamar blue signal for LCMV Primary Screen (AID 1347085); conditions: alamar blue viability counter-screen, LCMV vRNP screen cells; series mostly up to 57.5 µM; activity change, negative = lower viability: at the top concentration

Row | Compound | activity change, negative = lower viability [%] | Potency
40 | Cc1cccc(C(=O)O)c1O | 2.54 | –
41 | CC(=O)OC[C@H]1O[C@@H](OC(C)=O)[C@H](OC(C)=O)[C@@H]1OC(C)=O | 4.37 | –
42 | CNCCCC12CCC(c3ccccc31)c1ccccc12 | – | inactive
43 | Cc1scc2c1N(C(=O)CN1CCN(C)CC1)c1ccccc1NC2=O | – | inactive
44 | CNCc1ccccc1 | 6.2 | –
45 | Cc1cc(O)c2c(O)c3c(O)cccc3cc2c1 | 0.822 | –
46 | O=c1c(-c2ccc(O)cc2)coc2cc(O)cc(O)c12 | – | inactive
47 | Cc1ccc(C(=O)c2ccc(CC(=O)O)n2C)cc1 | -2.13 | –
48 | CCN(CC)C(=O)c1ccc(O)c(OC)c1 | – | inactive
49 | Cc1ccc(S(=O)(=O)NC(=O)NC2CCCCCCC2)cc1 | 6.76 | –
50 | NS(=O)(=O)c1cc2c(cc1Cl)NC(C(Cl)Cl)NS2(=O)=O (stereo not drawn) | – | inactive
51 | C[N+]1(C)[C@@H]2CC(OC(=O)[C@H](CO)c3ccccc3)C[C@H]1[C@@H]1O[C@@H]12 (stereo partly drawn) | 10.2 | –
52 | CC(=O)OCC1=C(C(=O)O)N2C(=O)[C@@H](NC(=O)Cc3cccs3)[C@H]2SC1 | – | inactive
53 | CCN(CC)S(=O)(=O)c1ccc(C(=O)O)cc1 | 8.3 | –
54 | CCCCCCCCCCCCCCCC(=O)NCCO | – | inactive
55 | Cc1cc(NS(=O)(=O)c2ccc(N)cc2)no1 | 1.63 | –
56 | CCCCCCCCCCCCCCCCCC(=O)O | 1.31 | –
57 | CC(C)NCC(O)c1cc(O)cc(O)c1 (stereo not drawn) | – | inactive
58 | CC1(COc2ccc(CC3SC(=O)NC3=O)cc2)CCCCC1 (stereo not drawn) | -0.0773 | –
59 | NS(=O)(=O)c1cc(C(=O)O)cc(N2CCCC2)c1Oc1ccccc1 | 1.92 | –

Row | Compound | activity change, negative = lower viability [%] | Potency
60 | NS(=O)(=O)c1ccc(C(=O)O)cc1 | 1.02 | –
61 | O=C(c1ccco1)N1CCNCC1 | -1.97 | –
62 | CN(C)CCN1CCN(c2cccc(Cl)c2)C1=O | 2.95 | –
63 | O=C(NCC(O)CO)c1c(I)c(C(=O)NCC(O)CO)c(I)c(N(CCO)C(=O)CO)c1I (stereo not drawn) | 0.566 | –
64 | CC(O)CN(CCN(CC(C)O)CC(C)O)CC(C)O (stereo not drawn) | -115 | –
65 | CN1CC(=O)NC1=N | 4.01 | –
66 | C[C@H](CS)C(=O)N1CCC[C@H]1C(=O)O | – | inactive
67 | COC(=O)c1cccnc1 | – | inactive
68 | O=C(O)c1cc(=O)c2ccccc2o1 | 1.43 | –
69 | CC(C)NCC(O)c1ccc(NS(C)(=O)=O)cc1 (stereo not drawn) | – | inactive
70 | CCOC(=O)O[C@]1(C(=O)OCCl)CC[C@H]2[C@@H]3CCC4=CC(=O)C=C[C@]4(C)[C@H]3[C@@H](O)C[C@@]21C | 7.83 | –
71 | CC(=O)NCCCCCC(=O)O | 11.4 | –
72 | O=C(COCCOCCOCC(=O)Nc1c(I)cc(I)c(C(=O)O)c1I)Nc1c(I)cc(I)c(C(=O)O)c1I | -89.9 | –
73 | CN1[C@@H]2CCC[C@@H]1CC(NC(=O)c1nn(C)c3ccccc13)C2 (stereo partly drawn) | -0.107 | –
74 | C[C@]12C=CC(=O)C=C1CC[C@@H]1[C@@H]2C(=O)C[C@@]2(C)[C@H]1CC[C@]2(O)C(=O)CO | – | inactive
75 | CC(C)[C@H](N)C(=O)OCCOCn1cnc2c(=O)[nH]c(N)nc21 | – | inactive
76 | COc1ccc(C(=O)c2ccccc2)c(O)c1 | 7.02 | –
77 | COc1ccc(C(=O)NCc2ccc(OCCN(C)C)cc2)cc1OC | 20.8 | –
78 | CC[C@H]1OC(=O)[C@H](C)[C@@H](O[C@H]2C[C@@](C)(OC)[C@@H](O)[C@H](C)O2)[C@H](C)[C@@H](O[C@@H]2O[C@H](C)C[C@H](N(C)C)[C@@H]2O)[C@](C)(O)C[C@@H](C)CN(C)[C@H](C)[C@@H](O)[C@]1(C)O | -8.05 | –
